# Measured values from PubChem BioAssay AID1347417 (National Center for Advancing Translational Sciences (NCATS), 2020).
# “And” between values parts separate entries of the source, which are not always exact repeats. Equal entries are not always repeated. Out of some 120,000 compounds screened, about 5,300 (4.4%) were called active. Another 22% or so got no clear call; they are omitted. The sample holds actives, similar compounds and a random draw of the others, so the mix is not that of the screen. Calls follow the shape of the dose curve; as a rule, active = well fitted inhibition curve with a large enough effect; inconclusive = small, poorly fitted or top-dose-only effect; inactive = no such curve, though single readings can be large or run the other way. A structure can be active in one record and inactive in another.
# Assay: qHTS Primary assay for Inhibitors of Plasmodium falciparum Dd2 growth in vitro; also: nearly all actives have a fitted effect of over 65% in size;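 as to activity, negative = inhibition: plate controls were DMSO vehicle for no effect and reference drug for full effect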
# Settings: P. falciparum Dd2 growth, SYBR Green, 72 h; series mostly up to 28.9 µM; activity, negative = inhibition: at the top concentration
# Summary of the method: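 Infected erythrocytes (Dd2, 0.3% parasitemia, 2.5% hematocrit final) are added to compound in RPMI-1640/Albumax II medium, grown 72 h at 37C in low oxygen, then lysed with saponin/Triton-X containing SYBR Green and read by fluorescence.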
# Potency is read from the fitted curve at half-maximal effect.
Compound,"activity, negative = inhibition",Potency,outcome
Cc1nn(C)c(C)c1S(=O)(=O)N1CCC(c2noc(-c3ccccc3)n2)C1 (stereo unspecified),8.68% [at 5.79 µM] (inactive),–,–
CCOc1ccccc1N(CC)C(=O)c1cc2ccc3cccnc3c2[nH]1,–,12.6 µM (active),–
O=C1CC(c2ccccc2)N(C(=O)C2CC2)CCCN(C(=O)Cc2cccc(F)c2)CCN1 (stereo unspecified),-7.87% (inactive),–,–
CCOc1ccc(NC(=O)c2cnn(-c3ccccc3)c2-n2cccc2)cc1,-18% (inactive),–,–
Cc1ccc(C)c(N2CCN(CCCNC(=O)Nc3ccc(Cl)cc3)CC2)c1,–,10 µM (active),–
FC(F)(F)CN1C2CCC1CN(c1cncc(Cl)n1)C2,4.15% (inactive),–,–
Cn1cncc1-c1nnc([C@H]2CCN(CC3CC3)C2)o1,-3.46% [at 44.1 µM] (inactive),–,–
Cc1oc2ccn(Cc3cccc(F)c3)c(=O)c2c1C(=O)NCc1cccnc1,-4.3% (inactive),–,–
Cn1nccc1CN1CC(Oc2ccc(F)c(F)c2)C1,–,–,inactive [at 44.1 µM]
O=C(Cn1nc2c(cc1=O)CCCCC2)Nc1nc(-c2ccncc2)cs1,-14.3% (inactive),–,–
COC(=O)c1ccc(NC(=O)N2[C@H]3CC[C@@H]2c2cnc(-c4ccc(F)cc4)nc2C3)cc1,–,7.08 µM (active),–
CN(Cc1ccccc1)C[C@H]1CN2CC[C@H]1C[C@@H]2CNC(=O)Nc1ccsc1,–,10 µM (active),–
Cc1nn(CC(=O)NCC2CCCO2)c(=O)c2nc(C(C)C)sc12 (stereo unspecified),-21.8% (inactive),–,–
COc1ccc(Nc2ncc3c(n2)CCN(C(=O)OC(C)(C)C)C3)cc1,–,5.62 µM (active),–
CC(C)CN1C(=O)c2ccccc2C(C(=O)NCc2ccccn2)C12CCCC2 (stereo unspecified),-1.43% (inactive),–,–
CN(CC1CCOC1)C(=O)Nc1ccc(Cl)cc1 (stereo unspecified),–,–,inactive [at 5.79 µM]
Cc1cccc(C)c1-c1nc(C(=O)N2CCN(c3ncccn3)CC2)n2ccccc12,–,inactive and 12.6 µM (active),–
CC(C)c1nnsc1CN1CCn2nc(CCC(=O)N3CCCC3)cc2C1,-17% (inactive),–,–
COc1nccnc1NC1CCN(C(=O)CCc2c(C)noc2C)CC1,30.5% [at 5.79 µM] (inactive),–,–
CCN(CC)C(=O)C(NC(=O)c1ccc(OC)cc1)C1CCN(C(=O)c2ccc(F)cc2)CC1 (stereo unspecified),–,–,inactive
Cc1ccc2c(c1)N1C(=O)OC[C@@H]1CCN(C(=O)c1ccno1)C2,20.7% [at 44.1 µM] (inactive),–,–
O=C(CN1CCCC1=O)NC1CCCc2nc(-c3ccccc3)ncc21 (stereo unspecified),-6.14% (inactive),–,–
COc1cc(CNCc2ccc(C)c(F)c2F)ccc1OCC(O)CN1CCC(O)CC1 (stereo unspecified),-45.4% (inactive),–,–
O=C(c1ccncc1)N1CCC(C2CCN(Cc3cccc(F)c3F)CC2)C1 (stereo unspecified),0.365% (inactive),–,–

Compound,"activity, negative = inhibition",Potency,outcome
COCc1nc2nccc(-c3ccccc3)n2n1,11.9% (inactive),–,–
CCc1nc2c(=O)n(CC(=O)NCc3ccc(Cl)cc3)nc(C)c2s1,-13.1% (inactive),–,–
CCOC(=O)c1ccccc1NC(=O)c1sc2nc(-c3ccc(F)cc3)cn2c1C,93.4% (inactive),–,–
O=C(NCC1(COc2ccc(C(F)(F)F)cn2)C[C@@H](O)[C@@H](O)C1)c1ccc(F)cc1 (stereo partly specified),-12.3% (inactive),–,–
CCn1cc(-c2ccc(C)cc2)cc1C(=O)NCc1cccnc1,-8.65% (inactive),–,–
O=C(c1ccc2[nH]ccc2c1)N1CCC(N2CC(OCC3CC3)C23CCOCC3)CC1 (stereo unspecified),-12% (inactive),–,–
CCN(CC)CCNC(=O)Cn1ncc2c3ccccc3n(Cc3ccccc3C)c2c1=O,–,10 µM (active),–
O=C(NCc1cccnc1)C1CCN(c2nc(-c3ccccc3)nc3c2CCC3)CC1,-6.78% (inactive),–,–
Cc1nc(CCNC(=O)C2CCCN(c3nc(-c4ccccc4)nc4c3CCC4)C2)n[nH]1 (stereo unspecified),-18.7% (inactive),–,–
N#Cc1cccc(CN2C[C@H](O)C[C@H]2c2nc(-c3ccccn3)no2)c1,9.29% [at 44.1 µM] (inactive),–,–
O=C(c1cc(F)ccc1F)N1CCCC(n2cc(-c3nc(C4CC4)no3)nn2)C1 (stereo unspecified),-18.1% (inactive),–,–
COc1ccc(CN2C(=O)CO[C@H]3CN(Cc4cccnc4)C[C@H]32)cc1,-27.4% [at 44.1 µM] (inactive),–,–
COc1ccc(N2CC(C(=O)N3CCSCC3)CC2=O)cc1Cl (stereo unspecified),-6.82% (inactive),–,–
Cc1ccc(C)c(N2CCN(C(=O)Cc3c(C(=O)O)c(C)cn3C)CC2)c1,–,–,inactive
COc1ccc(N2CCN(C(=O)c3c(C)oc4nc(C)nc(N5CCCC5)c34)CC2)cc1,–,–,inactive
COc1ccc(CN2C(=O)CO[C@H]3CN(C(=O)C4CC4)C[C@H]32)cc1,18.4% [at 44.1 µM] (inactive),–,–
Cc1nn(-c2ccc(C(C)C)cc2)c(C)c1[C@@H]1C=C[C@@H](NC(=S)NCC(C)C)C1,–,12.6 µM (active),–
Cc1cc(OC2CN([S+](=O)([O-])c3ccccc3)C2)ccc1F,-9.59% [at 44.1 µM] (inactive),–,–
CN(Cc1cccn1C)Cc1ccnn1C,–,–,inactive
Cc1ccc(Nc2nc3ccccc3nc2-n2nc(C)cc2C)c(Cl)c1,34.1% (inactive),–,–
Cc1cc(C)cc(C(=O)N2CC(c3nnc(-c4ccncc4)o3)C3(CCOCC3)C2)c1 (stereo unspecified),-28.2% (inactive),–,–
CCC(CC)c1cc([C@H]2CN3CC[C@H]2C[C@@H]3CNS(=O)(=O)Cc2ccccc2)nc(-c2ccncc2)n1,-9.02% (inactive),–,–
O=C(CCc1cc(Cl)no1)N1CCCC(c2nc(C3CCOCC3)no2)C1 (stereo unspecified),–,–,inactive
CNC(=O)[C@@H]1CN(C(=O)c2ccc3ccccc3n2)C[C@H]1COC,0.257% (inactive),–,–

Compound,"activity, negative = inhibition",Potency,outcome
O=C(O)Cn1ccc2cc(OCCc3cccc(-c4cccnc4)c3)cnc21,1.28% [at 44.1 µM] (inactive),–,–
COc1ccc(-c2cn3c(n2)sc2cc(C(=O)Nc4ccc(F)cc4)ccc23)cc1,–,–,inactive
COc1ccc(Cl)cc1S(=O)(=O)N1CCCC(CNC(=O)c2ccco2)C1 (stereo unspecified),-19.5% (inactive),–,–
Cn1cc(CN2CCN(Cc3ccccc3)CC2)ccc1=O,–,–,inactive
COC[C@@H]1CN(Cc2ccc(F)c(OC)c2)C[C@H]1C(=O)N(C)C,-18.7% (inactive),–,–
N#Cc1nc(/C=C/c2ccc(F)cc2)oc1NCc1ccc(F)cc1,–,–,inactive
Cc1oc(-c2cccc(Oc3ccccc3)c2)nc1CN1CCOC(CCN)C1 (stereo unspecified),–,7.08 µM (active),–
CC(C)(C)c1nc(C(=O)N2CCOCC2)n2ccccc12,-15.6% [at 44.1 µM] (inactive),–,–
C=CCNC(=O)N1CC[C@H]2CC(=O)N(CC(N)=O)CC[C@H]2C1,-18.1% [at 44.1 µM] (inactive),–,–
CS(=O)(=O)c1cnc(NCCc2cnc[nH]2)nc1C1CCCNC1 (stereo unspecified),-2.1% (inactive),–,–
CCNC(=O)N1C[C@@H]2OCC(=O)N(CCOC)[C@@H]2C1,1.69% [at 44.1 µM] (inactive),–,–
CC(C)CC(=O)NCC(c1ccc2c(c1)OCO2)N1CCN(c2ccc(F)cc2)CC1 (stereo unspecified),–,10 µM (active),–
CCN1C(=O)CCN(C(=O)N(C)C)CC12CCOCC2,30.6% (inactive),–,–
O=C(C1CCCC1)N1CC2(CCCN(C3CCCCC3)C2)Cc2ccccc21 (stereo unspecified),–,7.94 µM (active),–
CN(Cc1cccnc1)c1nc2c(c(=O)[nH]1)CCN(Cc1cc(F)ccc1F)CC2,14.7% [at 5.79 µM] (inactive),–,–
CNC(=O)[C@@H]1CN(C(=O)C2CC=CCC2)C[C@H]1c1nc(C)no1 (stereo partly specified),-11.6% (inactive),–,–
COc1ccc(N2CCN(C(=O)COc3ccc(NC(C)=O)cn3)CC2)cc1,-22.7% (inactive),–,–
Cc1cc2nc3n(c(=O)c2n1CC(=O)NCc1ccccc1Cl)CCCC3,12.7% (inactive),–,–
Cc1ccc2cc(CCC(=O)O)c(=O)[nH]c2c1,9.25% (inactive),–,–
COc1ccc(C(=O)N2c3ccccc3CC2c2nc(C(C)C)no2)c(OC)c1 (stereo unspecified),4.25% [at 5.79 µM] (inactive),–,–
O=C(c1nc(-c2cccnc2)c2cnccn12)N1CCN(c2ncccn2)CC1,–,–,inactive
CCn1cc(CN2C[C@@H](COC)[C@H](c3nc(COC)no3)C2)cn1,33.5% (inactive),–,–
O=C(COc1ccccc1)N[C@H]1[C@H](O)[C@H](O)C[C@@H]1c1ccc(C(F)(F)F)cc1,-10.6% [at 44.1 µM] (inactive),–,–
c1cc(CN2CCOC[C@H]2c2ncc(-c3ccncc3)[nH]2)ccn1,21.5% [at 44.1 µM] (inactive),–,–

Compound,"activity, negative = inhibition",Potency,outcome
COc1cccc(-c2ccnc3nc(Cc4cc(F)cc(F)c4)nn23)c1,–,10 µM (active),–
Cc1ccc(NC(=O)Cn2c(-c3ccc(Cl)cc3)nc(C)c(CCO)c2=O)cc1C,-20.1% (inactive),–,–
N#Cc1cccc(CN2CCC(C3=NC(O)c4cc(F)ccc4N3)CC2)c1 (stereo unspecified),–,–,inactive
COc1ccc(NC(=O)Cn2c(=O)n(-c3ccccc3)c(=O)c3c2cc(C)n3C)cc1,–,–,inactive
CNC(=O)[C@H]1C[C@H](Oc2ccccc2)CN1C(=O)c1ccccc1,-11% (inactive),–,–
Cc1ccc(C(=O)NC[C@H]2C[C@@H]3CCN2C[C@@H]3c2cc(-c3ccco3)nc(C)n2)cc1,–,3.55 µM (active),–
NC(=O)Cn1ccc2cc(OCC3CCN(c4cnccn4)CC3)cnc21,–,–,inactive [at 44.1 µM]
COCCOC1CN(C2CCN(C(=O)c3ccc(OC)nc3)CC2)C12CCCCC2 (stereo unspecified),-1.15% (inactive),–,–
Cc1ccc2ncc(C(=O)Nc3ccc(OC(F)(F)F)cc3)c(=O)n2c1,5.38% (inactive),–,–
COc1ccc2[nH]c3c(c2c1)CCNC31CCN(C(=O)c2ccnn2C)CC1,–,–,inactive
COc1cccc(NC(=O)CN2C(=O)c3ccccc3Sc3ncccc32)c1,-15.6% (inactive),–,–
COC(=O)c1cnn(-c2ccc(C(=O)Nc3ccc(OC(F)(F)F)cc3)cc2)c1N,–,1.58 µM (active),–
C[C@@H](NC(=O)C[C@@H]1[C@H](O)CC[C@@H]2[C@](C)(CO)[C@H](O)CC[C@]21C)c1ccccc1,17.5% [at 44.1 µM] (inactive),–,–
Cc1ccc(CN2CCCN(Cc3ccncc3)C(c3ccccc3)CC(=O)NCC2)s1 (stereo unspecified),–,1 µM (active),–
CCOC(=O)c1ccc(NC(=O)Cn2ccn3nc(-c4ccccc4)c(CO)c3c2=O)cc1,-13.6% (inactive),–,–
COCCOCC(=O)N1CCCC(c2nc(-c3ccccc3)no2)CCNC(=O)CC1 (stereo unspecified),24.6% (inactive),–,–
O=C(c1cc2cccnn2n1)N1CCOCC1,12.2% [at 44.1 µM] (inactive),–,–
CS(=O)(=O)N1CCCN(C(=O)CN2CCCCCC2)CCNC(=O)CC1c1ccccc1 (stereo unspecified),-8.48% (inactive),–,–
CCN(CC)C(=O)C(NC(=O)c1ccc(OC)cc1)C1CCN(C(=O)C(C)C)CC1 (stereo unspecified),-18.8% (inactive),–,–
O=C(NCc1ccc(F)cc1)c1nc(-c2ccccc2)c2ccccn12,–,11.2 µM (active),–
COc1ccc(CCNC(=O)c2c3c(nc4ccccc24)C(=O)N(C2CCCCC2)C3)cc1OC,23.2% (inactive),–,–
N#Cc1ccc(C(=O)Nc2ccc3n(c2=O)C[C@H]2C[C@@H]3CN(C(=O)NC3CCCCC3)C2)cc1,-19.6% (inactive),–,–
COc1ccc(-c2cc(-c3cccc4[nH]ncc34)cn3cncc23)cn1,–,3.98 µM (active),–
COc1ccc(C(=O)N2CCC(Oc3ncccc3C(=O)N(C)C)C2)c(OC)c1 (stereo unspecified),0.886% (inactive),–,–
